Screening results (PubChem)
An excerpt weighted towards active compounds, which were near 21% of everything screened.
Shiga toxin inh = A qHTS for Small Molecule Inhibitors of Shiga Toxin; Vero cells, Shiga toxin protein synthesis inhibition reporter; inhibition, % at 38.7 µM; hit rate 9.2% among 290,000; AID 2315, 2010; in the data active = inhibition mostly above about 28%, no sharp cut-off; inactive = mostly below about 43%
NS1 inh = qHTS Assay for Inhibitors of Influenza NS1 Protein Function. Potency, µM (doses to about 46.1 µM). hit rate 0.4% among 270,000. AID 2326, 2010; calls by dose curve; note: actives are rising curves; nearly all actives have a fitted effect of over 50% in size
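Compounds were scored for reversing the slow growth caused by influenza A NS1 in S. cerevisiae, measured by optical density at 600 nm. Assay medium contained 2% galactose at pH 6.0; NS1-free yeast of the same strain were the positive control.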
Pf growth 96h = Primary qHTS for delayed death inhibitors of the malarial parasite plastid, 96 hour incubation | P. falciparum luciferase reporter growth, 96 h | Potency, µM (top dose mostly 28.7 µM), actives largely listed as inhibitors | hit rate 6.9% among 320,000 | AID 504834, 2011
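Compounds incubated with erythrocytes infected by luciferase-expressing P. falciparum (2% hematocrit, 0.05% parasitemia final) for 96 hours, 37 C in 5% CO2. Growth inhibition scored as decreased luciferase luminescence.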
Sm TGR block = qHTS Assay for the Inhibitors of Schistosoma Mansoni Peroxiredoxins; Schistosoma mansoni thioredoxin glutathione reductase (TGR), Q962Y6; purified TGR, DTNB reduction, TNB absorbance 405 nm; Potency, µM (series often up to 114 µM), usual class: inhibitors; hit rate 3% among 360,000; note: nearly all actives have a fitted effect of over 60% in size
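Kinetic colorimetric format: TGR-catalysed, NADPH-driven DTNB reduction monitored via TNB absorbance. Enzyme dispensed at 20 nM; compound exposure 15 min at room temperature before reaction start.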
Pf growth 48h = Primary qHTS for delayed death inhibitors of the malarial parasite plastid, 48 hour incubation. P. falciparum luciferase growth in erythrocytes, 48 h. Potency, µM (doses to about 28.7 µM), usual class: inhibitors. hit rate 5.9% among 310,000. AID 504832, 2011
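Read-out is firefly luciferase luminescence from an integrated reporter in P. falciparum, so falling signal marks reduced parasite growth. Infected erythrocytes were at 2% hematocrit and 0.1% parasitemia (final) in Albumax-supplemented RPMI 1640.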
Cycloheximide cs = Cycloheximide Counterscreen for Small Molecule Inhibitors of Shiga Toxin; cell reporter, cycloheximide protein synthesis inhibition counterscreen; max response, %; hit rate 12% among 300,000; AID 2314, 2010; in the data active = max response mostly above about 13%, no sharp cut-off; inactive = mostly below about 14%; note: read at 38.3 µM for the half of the compounds with a filed dose
Large screens that a line does not name were inactive; ! = a repeat was not active. Unless noted, calls come from the whole dose curve; as a rule, active = well fitted curve in the direction sought with a large enough effect; inconclusive = small, poorly fitted or top-dose-only effect, or another doubt; inactive = no such curve, though single readings can be large; an effect the other way counts as inactive or inconclusive.

CC(C)c1ccccc1NC(=O)CCCC(=O)O	none (no result: Pf growth 96h)
O=S(=O)(NCC(c1ccc2c(c1)OCO2)N1CCOCC1)c1ccc(Br)cc1 (configuration not stated)	none (no result: Shiga toxin inh, NS1 inh, Cycloheximide cs)
C#CCOCCOCCOCCNc1nc(N2CCN(C(=O)CCCCCCCCCCNC(=O)[C@H]([C@@H](C)CC)n3cc(CCCCN=C(N)N)nn3)CC2)nc(N2CCN(C(=O)CCCCCCCCCCNC(=O)[C@H](CCCN=C(N)N)n3cc(C[C@@H](C)CC)nn3)CC2)n1	Pf growth 96h 5.2µM, Sm TGR block inconclusive, Pf growth 48h 4.7µM (no result: Shiga toxin inh, NS1 inh, Cycloheximide cs)
CCOc1ccc(NS(=O)(=O)c2ccc(NC(=S)NC(C)=O)cc2)cc1	Pf growth 96h 3.7µM, Pf growth 48h inconclusive
COc1ccccc1OCC(=O)NC1CCSc2ccccc21 (configuration not stated)	Pf growth 96h inconclusive, Pf growth 48h inconclusive (no result: Shiga toxin inh, NS1 inh, Cycloheximide cs)
COc1ccccc1N(Cc1ccccc1)S(=O)(=O)c1cccc(C(=O)Nc2cc(C)ccn2)c1	Shiga toxin inh 58, Pf growth 96h inconclusive, Pf growth 48h inconclusive, Cycloheximide cs 43
COc1ccc(OC)c(NC(=O)c2cc3ccccc3cc2OC)c1	Pf growth 96h inconclusive
Cc1ccccc1NC(=O)c1csc2c1CCCC2	Shiga toxin inh 100, Pf growth 48h inconclusive, Cycloheximide cs 41
CCCCOCC(O)Cn1c(C)nc2ccccc21 (configuration not stated)	none
Cc1[nH]n(-c2ccccc2)c(=O)c1C=Nc1cnc2ccccc2c1	none (no result: Pf growth 48h)
C=C(C)COc1ccc(-c2ncncc2-c2ccc(Br)cc2)c(O)c1	Pf growth 96h 2.3µM, Pf growth 48h 1.9µM
CCOc1ccccc1C1CC(=O)NC(SCC(=O)Nc2nccs2)=C1C#N (configuration not stated)	Pf growth 96h inconclusive (no result: Pf growth 48h)
O=S(=O)(Nc1cc(S(=O)(=O)N2CCOCC2)ccc1N1CCOCC1)c1ccc2c(c1)OCCO2	Pf growth 48h inconclusive, Cycloheximide cs 16.2 (no result: NS1 inh)
Cc1cc(OC(F)F)ccc1NC(=O)Nc1ccc([N+](=O)[O-])cc1	Pf growth 96h inconclusive, Pf growth 48h inconclusive
CCOC(=O)C1CCN(C2CC(=O)N(c3cccc(Cl)c3)C2=O)CC1 (configuration not stated)	none (no result: Pf growth 96h)
CN1CCN(c2ccc(Cl)cc2NC(=O)CN2C(=O)NC(C)(c3ccccc3)C2=O)CC1 (configuration not stated)	Pf growth 96h inconclusive, Pf growth 48h 2.9µM (no result: Shiga toxin inh, NS1 inh, Cycloheximide cs)
CCOc1ccc(Nc2cc(C)nc3nc(Cc4ccc(Cl)cc4)nn23)cc1	none (no result: Shiga toxin inh, NS1 inh, Pf growth 96h, Pf growth 48h, Cycloheximide cs)
CCOC(=O)C1C(C(=O)NN)C1C(=O)Nc1ccccc1 (configuration not stated)	Pf growth 48h 13µM (no result: NS1 inh)
C/C(=N\NC(=O)c1cccnc1)c1cccc([N+](=O)[O-])c1	Pf growth 96h inconclusive (no result: NS1 inh)
C/C(=N/NC(=O)CC1N=C(Cc2ccccc2)NNC1=O)c1cccnc1 (configuration not stated)	none (no result: Sm TGR block)
Cc1cccc(N2CCN(c3nnnn3-c3ccccc3)CC2C)c1 (configuration not stated)	Pf growth 96h 5.9µM (no result: Pf growth 48h)
COc1ccc(Cl)cc1-c1nc(-c2ccc(Br)o2)no1	none (no result: Pf growth 48h)
O=C(OCCCc1cc2ccccc2c(=O)o1)c1ccccc1C(F)(F)F	Sm TGR block 11.2µM (no result: Shiga toxin inh, NS1 inh, Cycloheximide cs)
Cc1cnc(-c2nnc(N(C)C(=O)c3cccnc3)s2)cn1	Pf growth 96h inconclusive
CC(C)c1ccc2c(c1)C1Cc3ccccc3C1N2 (configuration not stated)	Shiga toxin inh 42, Pf growth 96h inconclusive, Pf growth 48h inconclusive, Cycloheximide cs 56
CCCCC(=O)NC(c1cccs1)c1cc(Cl)c2cccnc2c1O (configuration not stated)	Pf growth 48h 0.74µM
O=C(NC1CCCCC1)C(c1cccs1)N(Cc1cccs1)C(=O)c1cccs1 (configuration not stated)	Pf growth 96h inconclusive, Pf growth 48h inconclusive
Cn1c(SCn2nnc3ccccc3c2=O)nc2ccccc2c1=O	none (no result: NS1 inh)
CCn1c2c(c(=O)n3ncc(C(=O)Nc4ccc(OC(F)(F)F)cc4)c13)CN(Cc1ccc(OC)cc1)CC2	none (no result: Shiga toxin inh, NS1 inh, Pf growth 96h, Pf growth 48h, Cycloheximide cs)
Cc1c(Cl)c([N+](=O)[O-])nn1CC(=O)Nc1ccc2c(c1)OCO2	none
CCOc1ccc2ccccc2c1C1NC(=O)N(C)C(C)=C1C(=O)OCCOC (configuration not stated)	none
Cc1cccc(-c2cnn(-c3ccccc3)c2N)c1	Shiga toxin inh 100.9, Cycloheximide cs 43.7
O=S(=O)(c1ccc(F)cc1)N1CCCC1	Pf growth 96h inconclusive, Pf growth 48h inconclusive (no result: Shiga toxin inh)
O=C(Nc1nccs1)c1cccc(S(=O)(=O)N2CCCCC2)c1	Pf growth 96h 15µM
COC(=O)c1c(C)oc(C)c1S(=O)(=O)N(C)C1CCCCC1	Sm TGR block 45µM
COc1ccc(S(=O)(=O)N2N=C(c3cccc(NS(C)(=O)=O)c3)CC2c2ccco2)cc1 (configuration not stated)	Pf growth 96h 13µM, Sm TGR block 22µM
CC(=O)N1N=C(c2cccs2)CC1c1cccs1 (configuration not stated)	none
CC(C)(C)c1ccc(-c2nnc3sc(-c4ccncc4)nn23)cc1	Pf growth 48h inconclusive, Cycloheximide cs 14
O=C(NCC1CCCO1)C(=O)N/N=C/c1cccc(Cl)c1 (configuration not stated)	Pf growth 96h inconclusive
O=C(O)c1ccccc1C(=O)N1CCN(C(=O)c2ccccc2Cl)CC1	Pf growth 96h inconclusive, Sm TGR block 89.1µM (no result: NS1 inh)
O=C1Nc2c(c(=O)[nH]c(=O)n2-c2ccc(Cl)cc2)C1(NS(=O)(=O)c1ccccc1)C(F)(F)F (configuration not stated)	none (no result: Shiga toxin inh, NS1 inh, Pf growth 96h, Pf growth 48h, Cycloheximide cs)
COc1nccnc1NS(=O)(=O)c1ccc(NC(=S)NC(=O)c2ccc(F)cc2)cc1	Sm TGR block 45µM
O=C(/C=C/c1cn(-c2ccccc2)nc1-c1cccc(Cl)c1)N1CCN(c2ccccn2)CC1	Pf growth 96h inconclusive, Pf growth 48h inconclusive (no result: Sm TGR block)
CCc1nnc(NS(=O)(=O)c2ccc(NS(=O)(=O)c3ccc(NC(C)=O)cc3)cc2)s1	none (no result: Pf growth 48h)
N#CC(=C1CCCC1)c1nc(-c2ccccc2)cs1	Shiga toxin inh 103, Sm TGR block inconclusive, Cycloheximide cs 54 (no result: Pf growth 96h)
NC(=O)C1=C[C@@H](c2coc3ccccc3c2=O)C[C@@H](OCCCCO)O1	none
O=C(CCNS(=O)(=O)c1ccc(OC(F)(F)F)cc1)NCCc1c[nH]c2ccccc12	Pf growth 96h 10.4µM, Pf growth 48h inconclusive (no result: Shiga toxin inh, NS1 inh, Cycloheximide cs)
O=C1NC(=O)N(c2ccc(Cl)cc2)C(=O)/C1=C/c1coc2ccc(O)cc2c1=O	Sm TGR block 1µM
O=C(O)/C=C/C(=O)Nc1ccc(S(=O)(=O)Nc2nccs2)cc1	Pf growth 96h 1.7µM
O=C(Nc1ccc(F)cc1)Nc1ccc(S(=O)(=O)N2CCCC2)cc1	Pf growth 96h 7.4µM, Pf growth 48h 13µM (no result: Shiga toxin inh, NS1 inh, Cycloheximide cs)
CC(=O)c1ccc(N2C(=O)C3C(C2=O)C(C(=O)c2ccc(Cl)cc2)N2CCCC32)cc1 (configuration not stated)	Sm TGR block 13µM, Pf growth 48h inconclusive
CCCC1(C(=O)OC)NC(c2ccc(OC)cc2OC)C2C(=O)N(c3cccc(C(C)=O)c3)C(=O)C21 (configuration not stated)	Pf growth 48h inconclusive
